# Wnt act: Wnt/beta-catenin pathway activation | activation, % at 9.35 µM | Wnt/beta-catenin reporter cell assay, activator, plate reader | 300,000 tested, 1.2% active; in the data active = activation above about 30%, passing the limit was not always enough; inconclusive = no clear call, values can overlap the other calls
# Statin myotox sup: protects C2C12 myotubes from simvastatin toxicity; ATP luminescence, 48 h; scaled: DMSO 0, geranylgeraniol control 100; rescue of ATP level, % at 7.49 µM; 330,000 tested, 0.78% active; AID 602340;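 active = mean ATP rescue above about 67%, or every replicate alone reaching that limit, limit read from the data, passing the limit was not always enough; inconclusive = no clear call, values can overlap the other calls; inactive = mean under the limit and some replicate under it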;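 also: myotubes were challenged with 10 µM simvastatin during compound exposure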
# MITF act: MITF TRPM1 promoter activation in melanoma cells; SK-MEL-5 TRPM1-promoter luciferase, 24 h; % of positive control, neutral wells = 0; activation, % at 12.5 µM; 300,000 tested, 0.75% active;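 active = mean activation of at least 80% with every replicate also reaching 80%; inconclusive = mean reaches 80% but some replicate falls short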
# esBAF inh: SWI/SNF esBAF complex inhibition. reporter increase, % at 12.5 µM. mouse ES cells, Bmi1-luciferase knock-in reporter, 24 h; 100% = twice the neutral-well signal. 350,000 tested, 2% active; in the data active = activation above about 40%; inconclusive = no clear call, values can overlap the other calls;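 also: a rise in the Bmi1 reporter signal indicates esBAF inhibition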
# Rtt109 HAT inh: inhibitors of Candida albicans Rtt109/Vps75 histone acetyltransferase. Q5AAJ8. purified Rtt109/Vps75, ThioGlo CoA-SH fluorescence, 4 h. 330,000 tested, 0.16% active. inhibition, % at 34.9 µM;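 active = inhibition of at least 50% in every replicate; inconclusive = best replicate reaches 50% inhibition but some replicates fall short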
# Target sequence (Q5AAJ8 whole entry, looked up): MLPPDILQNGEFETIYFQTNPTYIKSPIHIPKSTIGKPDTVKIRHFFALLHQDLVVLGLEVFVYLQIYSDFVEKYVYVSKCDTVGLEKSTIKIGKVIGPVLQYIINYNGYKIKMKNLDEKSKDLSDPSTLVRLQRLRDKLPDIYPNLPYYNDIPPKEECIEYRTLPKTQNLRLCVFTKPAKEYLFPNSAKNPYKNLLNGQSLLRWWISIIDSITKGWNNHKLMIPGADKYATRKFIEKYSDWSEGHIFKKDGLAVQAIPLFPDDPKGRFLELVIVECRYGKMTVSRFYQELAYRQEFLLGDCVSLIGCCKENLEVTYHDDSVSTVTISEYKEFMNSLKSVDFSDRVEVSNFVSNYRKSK
# A number is an active result; - = inactive; ? = inconclusive; . = no result given. An excerpt weighted towards active compounds, which were near 3.1% of everything screened.
SMILES,Wnt act,Statin myotox sup,MITF act,esBAF inh,Rtt109 HAT inh
C[C@@H]1CN([C@H](C)CO)S(=O)(=O)c2ccc(C3=CCCC3)cc2O[C@H]1CN(C)Cc1ccccn1,.,-,.,-,.
CCC(C)NC(=O)c1cc2cc3ccc(OC)cc3nc2s1 (stereo not given),45.0,-,-,-,-
NC(=O)NC(=O)CSc1nnc(-c2ccco2)n1Cc1ccccc1,-,-,-,-,.
Brc1ccccc1-n1nnc(-c2cnc3ccccc3c2)n1,43,-,-,?,-
O=C(NCc1ccco1)/C(=C/c1ccc(C(F)(F)F)cc1)c1nc2ccccc2[nH]1,34.2,.,-,.,.
Nn1c(SCc2cccc(F)c2)nnc1-c1cccnc1,-,-,.,-,-
Cc1ccc(CNC(=O)Cn2cccc2C(=O)c2ccccc2)cc1,-,108.6,-,-,-
COCCn1c(NC(=S)NC(=O)C2CC2)cc(=O)[nH]c1=O,-,-,-,-,-
Cc1cccc(C(=O)CC(=O)c2cc(Cl)ccc2O)c1,.,-,-,64.2,-
C[C@@H]1CCCCO[C@H](CN(C)CC2CCCCC2)[C@H](C)CN([C@@H](C)CO)C(=O)c2cc(NC(=O)C3CCCCC3)ccc2O1,.,.,.,-,.
CCCN1CCN(C(=O)Cn2cccc2C(=O)c2ccccc2)CC1,.,-,-,-,-
CC(C)(C)OC(=O)N1CCN(C(=O)Nc2ccc3c(c2)OCCO3)CC1,-,-,-,47.8,-
C[C@H](CO)N1C[C@H](C)[C@@H](CN(C)Cc2ccncc2)Oc2cc(C#CC(C)(C)O)ccc2S1(=O)=O,.,-,.,-,.
N#Cc1ccc(OCC(=O)N2CCc3ccccc32)cc1,-,-,-,45,-
COc1cccc(/C=C/c2ccncc2)c1OC,-,-,-,-,-
COc1cc(/C=C2\SC(=S)N(NC(=O)c3ccncc3)C2=O)ccc1O,-,.,-,.,-
Nc1ccccc1N=Cc1ccc(-c2cccc(Cl)c2)o1,-,-,-,98,-
Cc1sc2nc(-c3ccc(Br)cc3)oc(=O)c2c1C,.,-,.,55,-
Cc1ccc(C)c(NC(=O)CSc2nnc(C3CCCCC3)o2)c1,-,71.4,-,-,-
COc1ccc2[nH]c(=O)c3c(c2c1)OC(C)(C)C=C3,-,-,.,-,-
COc1ccc(-c2nnc(N(C)C(=O)c3ccco3)s2)cc1OC,-,-,-,-,-
Cc1cc(/C=N/NC(N)=S)c(C)n1-c1ccc(Cl)c(Cl)c1,-,.,-,.,.
Cc1cccc(C)c1OCc1nc2ccccc2[nH]1,-,.,-,.,-
CO[C@@H]1CN(C)C(=O)c2cc(NS(C)(=O)=O)ccc2OC[C@@H](C)N(Cc2ccccn2)C[C@@H]1C,.,-,.,-,.
CC(=O)Nc1c(C(=O)O)[nH]c2ccccc12,.,99.2,-,-,-
SMILES,Wnt act,Statin myotox sup,MITF act,esBAF inh,Rtt109 HAT inh
CS/C(Nc1cc(Cl)ccc1Cl)=C(/C#N)C(=O)c1ccco1,37,-,.,-,-
CN(C)CC(=O)N[C@@H]1CC[C@@H](CCn2cc(C3CCCC3)nn2)O[C@@H]1CO,.,-,.,-,.
C=CCN1C(=O)/C(=C/c2ccc(OC)cc2)S/C1=N/c1nccs1,-,.,-,.,-
Cc1[nH]c2ccc(C(=O)NC3CCCC3)cc2c1C,-,-,.,-,-
COCC(=O)N1[C@@H](C#N)[C@@H](c2ccc(C3=CCCCC3)cc2)[C@@H]1CO,.,-,.,-,.
O=[N+]([O-])c1cccc(N/N=C/c2cc([N+](=O)[O-])ccc2O)c1,-,.,-,.,-
O=C1c2ccccc2C(O)N1c1ccccc1 (stereo not given),-,-,-,-,-
C[C@@H]1CN([C@@H](C)CO)C(=O)c2cc(NC(=O)Cc3cn(C)c4ccccc34)ccc2O[C@H]1CN(C)S(=O)(=O)c1cccs1,.,111,.,-,.
O=[N+]([O-])c1ccc(C(O)CSC(=S)N2CCCCC2)cc1 (stereo not given),-,-,-,45,-
O=S1(=O)N=C(N2CCN(c3ccc(F)cc3)CC2)c2ccccc21,.,-,-,46,-
Cc1ccc(C2CN=NC23CCc2ccccc2C3=O)cc1 (stereo not given),-,-,-,48.2,-
CC(=O)Oc1ccc2occ(C(=O)c3cccs3)c2c1,80,-,-,60,-
CCC1CCCCN1C(=O)CSc1nnc(-c2ccc(Cl)cc2)o1 (stereo not given),-,-,.,-,-
CCS(=O)(=O)N1CCc2nc(-c3ccccc3)sc2C1,38.9,-,121.3,-,-
CC(C)(C)c1ccc(S(=O)(=O)CCc2ccccn2)cc1,-,.,-,70.5,-
O=C(Nc1cccc(Cl)c1)NC1CC2CCC1C2 (stereo not given),-,-,-,50,-
CC(C)c1ccc(C(C(C(=O)c2ccccc2)N2CCOCC2)N2CCOCC2)cc1 (stereo not given),-,-,-,46,-
O=C1c2ccccc2C(=O)C1c1ccc(O)cc1,?,-,-,59.2,-
Cc1scc(C(=O)N/N=C/c2ccc(OC(C)C)cc2)c1C,.,-,-,47,-
C[C@@H]1CN([C@H](C)CO)C(=O)Cc2cc(NC(=O)CCC(F)(F)F)ccc2O[C@H]1CN(C)Cc1ccccc1,.,-,.,-,.
C[C@@H]1CCCCO[C@H](CN(C)C(=O)C2CCCCC2)[C@@H](C)CN([C@@H](C)CO)C(=O)c2cc(NC(=O)Nc3ccc(F)cc3)ccc2O1,.,.,.,-,.
O=C(c1ccncc1)N1CC[C@@H]2[C@H](CO)Nc3ccc(Br)cc3[C@@H]21,.,-,.,-,.
Cc1ccccc1NC(=O)/C(C#N)=C/c1ccc[nH]1,-,-,-,-,-
CN(C)C(=O)C[C@H]1CC[C@@H]2[C@H](COC[C@@H](O)CN2Cc2ccc(C(F)(F)F)cc2)O1,.,-,.,-,.
O=C1c2ccccc2C(=O)C1c1ccc(Br)cc1,-,-,-,-,-
SMILES,Wnt act,Statin myotox sup,MITF act,esBAF inh,Rtt109 HAT inh
COC(=O)c1ccc(NC(=O)Cn2nnc3ccccc32)cc1,-,.,-,71.1,-
Cc1ccc(C2=NC(C)(C)N=C2SCC(=O)Nc2ccc(Cl)cc2)cc1,-,.,.,-,99
C[C@@H]1CCCCO[C@H](CN(C)C(=O)Nc2ccc3c(c2)OCO3)[C@@H](C)CN([C@@H](C)CO)C(=O)c2cc(NC(=O)c3ccncc3)ccc2O1,.,.,.,-,.
COC(=O)c1c(-c2ccc(OC)cc2)sc2ccc(OC)cc12,41.8,-,-,45.9,-
COc1ccc(CNc2ccc(-c3ccccc3OC)nn2)cc1,.,-,.,-,-
C[C@@H]1CN([C@@H](C)CO)C(=O)Cc2cc(NC(=O)Nc3ccc4c(c3)OCO4)ccc2O[C@H]1CN(C)S(=O)(=O)c1cccs1,.,-,.,-,.
COc1ccccc1C(=O)NC(=S)Nc1ccc(NC(=O)c2ccco2)cc1,-,-,-,-,-
O=C(N/N=C/c1cccc(F)c1)c1csc2c1CCCC2,.,-,141.9,50.4,-
C[C@H](CO)N1C[C@H](C)[C@H](CN(C)S(=O)(=O)c2cccs2)Oc2ccc(NC(=O)Cc3cn(C)c4ccccc34)cc2C1=O,.,104,.,-,.
